In the library only some 18% were active in any assay of this set; here they are far more common.
HepG2 viability: HepG2 cytotoxicity, counter-screen for TGF-b inhibitors; HepG2 CAGA-GFP viability, ATP luminescence, 18 h; Potency, µM (doses to about 46.1 µM), inactives show at the top dose activity change, negative = cytotoxicity, usual class: cytotoxic; 410,000 tested, 0.76% active; AID 588856; further: potency means the concentration at half of the fitted maximal effect
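CellTiter-Glo luminescence gave cytotoxicity after 18 hours at 37 degrees C. The cells were HepG2 CAGA-GFP in 1% FBS DMEM, stimulated with 500 pg/mL TGF-beta after compound addition. %Activity was normalised to no-cell wells (complete cell-killing) and DMSO (no toxicity), and curves were fitted and classified.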
TDP1 cell noCPT: qHTS for Inhibitors of human tyrosyl-DNA phosphodiesterase 1 (TDP1): qHTS in cells in absence of CPT. 420,000 tested, 15% active. AID 686978, 2013. Potency, µM (series often up to 46.2 µM), for the others: at the top dose activity change, negative = growth inhibition, hits mostly inhibitors. DT40 Tdp1-/- hTDP1 cells, no CPT, ATP luminescence, 48 h; further: potency means the concentration at half of the fitted maximal effect; on the % scale 0 is the no-effect control and ±100 the full control effect; nearly all actives have a fitted effect of over 55% in size
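Growth of hTDP1-complemented DT40 Tdp1-knockout cells is measured by ATP luminescence after at least 48 hr compound exposure at 37 °C, with DMSO substituting for the 20 nM CPT used in the parallel screen.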
DT40 TDP1 CPT: growth inhibition of DT40 Tdp1-/-;hTDP1 cells with camptothecin (screen for TDP1 inhibitors) | chicken DT40 Tdp1-/-;hTDP1 cells + 20 nM CPT, ATP luminescence, 48 h | Potency, µM (series often up to 46.2 µM), without a hit: at the highest dose activity change, negative = growth inhibition, actives largely listed as inhibitors | 420,000 tested, 12% active | AID 686979; further: potency means the concentration at half of the fitted maximal effect; on the % scale 0 is the no-effect control and ±100 the full control effect; nearly all actives have a fitted effect of over 55% in size
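Cell growth measured by CellTiter-Glo luminescence after a minimum 48 h, 37 C compound exposure with 20 nM CPT in Tdp1-knockout DT40 cells stably expressing hTDP1, seeded 400/well; qHTS titration format.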
TDP1 inh: TDP1 (human) enzyme inhibition. 350,000 tested, 0.28% active. Potency, µM (top dose mostly 130 µM), without a hit: at the top dose activity change, negative = inhibition, actives largely listed as inhibitors. recombinant TDP1, AlphaScreen DNA substrate cleavage; further: potency means the concentration at half of the fitted maximal effect; on the % scale 0 is the no-effect control and ±100 the full control effect; nearly all actives have a fitted effect of over 40% in size
Target sequence (Q9NUW8 whole entry, looked up): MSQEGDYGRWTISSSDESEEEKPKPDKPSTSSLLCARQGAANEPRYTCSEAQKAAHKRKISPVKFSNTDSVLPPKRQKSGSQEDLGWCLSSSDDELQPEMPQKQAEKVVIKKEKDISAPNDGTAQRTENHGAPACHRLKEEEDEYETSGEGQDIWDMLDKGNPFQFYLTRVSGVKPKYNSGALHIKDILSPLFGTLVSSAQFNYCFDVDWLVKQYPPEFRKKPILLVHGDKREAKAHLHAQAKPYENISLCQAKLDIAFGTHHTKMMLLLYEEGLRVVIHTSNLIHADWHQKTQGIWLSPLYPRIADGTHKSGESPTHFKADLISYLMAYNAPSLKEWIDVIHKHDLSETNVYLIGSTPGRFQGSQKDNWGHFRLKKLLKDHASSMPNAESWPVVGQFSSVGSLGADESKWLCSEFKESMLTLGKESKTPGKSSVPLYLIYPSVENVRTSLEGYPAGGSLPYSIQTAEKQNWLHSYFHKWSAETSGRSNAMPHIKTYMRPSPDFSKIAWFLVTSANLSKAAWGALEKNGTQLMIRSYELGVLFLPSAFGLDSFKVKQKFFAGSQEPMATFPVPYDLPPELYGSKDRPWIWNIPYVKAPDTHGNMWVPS
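Here, a 5' biotin and 3' phosphotyrosine-FITC DNA oligonucleotide reports Tdp1 activity: intact substrate bridges AlphaScreen beads, while cleavage leaves a 3' phosphate and drops signal. All incubations at room temperature.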
TGFb SMAD3 inh: inhibitors of TGF-b signaling | HepG2 CAGA-GFP TGF-b/SMAD3 reporter, GFP fluorescence, 18 h; TGF-beta stimulated, 500 pg/mL final | 410,000 tested, 1.2% active | Potency, µM (series often up to 46.1 µM), for the others: at the top dose activity, negative = inhibition, hits mostly inhibitors; further: potency means the concentration at half of the fitted maximal effect; on the % scale 0 is the no-effect control and ±100 the full control effect; nearly all actives have a fitted effect of over 65% in size
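Cell-based qHTS in HEPG2 carrying a CAGA-GFP Smad reporter; compounds added before 500 pg/mL final TGF-beta, 18 h incubation at 37 degrees C, GFP fluorescence quantified per cell by imaging cytometry.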
IL1B secr inh: blocks inflammasome-driven IL-1 beta release; THP-1 LPS/ATP IL-1B secretion, AlphaLISA, 16 h; hits give low values; activity change, % at 57.5 µM; 360,000 tested, 4.7% active; in the data active means activity change below about -50%; inconclusive means mostly about -30% to -49%; further: on the % scale 0 is the no-effect control and ±100 the full control effect
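THP-1 cells pretreated 1 hr with compounds (up to 57.5 uM final), then stimulated with LPS (250 ng/mL final) plus ATP (1.25 mM final); secreted IL-1B measured by AlphaLISA after 16 hr, decreased signal indicating inhibition.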
* = called active by the depositor; ? = inconclusive; · = not tested or not shown; ! = repeats disagree; [ ] = dose if it differs, or a comment. Unless noted, the call rests on the fitted dose curve; in most records, active means well fitted curve in the direction sought with a large enough effect; inconclusive means small, poorly fitted or top-dose-only effect, or another doubt; inactive means no such curve, though single readings can be large; an effect the other way counts as inactive or inconclusive.

SMILES | HepG2 viability | TDP1 cell noCPT | DT40 TDP1 CPT | TDP1 inh | TGFb SMAD3 inh | IL1B secr inh
Cc1ccc2oc(=O)c3cc(C(=O)N(Cc4ccccc4)C(C)C)sc3c2c1 | -24.1% | 20.6µM* | 18.4µM* | -4.6% | -17.8% | ·
O=C(Cc1ccc(F)cc1)N/N=C/c1ccc(-c2ccc(Cl)c(C(=O)O)c2)o1 | -5.1% | -1.1% | -9.3% | -2.3% | -12.6% | 0.6
COc1ccc(Cl)cc1NC(=S)N(CCCN1CCOCC1)Cc1cn(C)c2ccccc12 | -7.9% | ? | 13µM* | 4.7% | ? | -19.1
Cc1cccc2nc(-c3cccc(NS(=O)(=O)c4ccccc4)c3)cn12 | -9.2% | 23.1µM* | ? | · | -3.1% | ·
Cc1cnc(NC(=O)c2cc(S(=O)(=O)N(C)C)ccc2N2CCCC2)s1 | -8.7% | ? | ? | 4.0% | ? | -63.7*
O=C(Nc1ccc(COc2ccccc2)cc1)Nc1cccc(C(=O)O)c1 | 0.3% | -4.5% | 6.5% | · | -11.3% | 3.2
CC(Nc1nc(-c2ccccc2O)nc2ccccc12)c1ccccc1 (configuration not stated) | -30.0% | ? | ? | -5.6% | ? | 21.3
Cc1ccc(S(=O)(=O)N2CCN(C(=O)c3cc(-c4ccc(Br)cc4)n[nH]3)CC2)c(C)c1 | 1.0% | 11.6µM* | 16.4µM* | 3.7% | ? | ·
O=S1(=O)c2cccc3cccc(c23)N1Cc1nnc(-c2ccccc2Br)o1 | -47.9% | 18.4µM* | 14.6µM* | -0.9% | -18.3% | -21.4
O=C(Cc1ccc(NC(=O)C2CCN(C(=O)C3CC3)CC2)cc1)Nc1cccc(C(=O)N2CCCC2)c1 | -0.8% | -9.2% | 5.9% | · | 1.4% | 13.6
O=C1CSC(c2ccccc2)N1Cc1ccccc1 (configuration not stated) | · | · | · | 1.2% | · | ·
OC1CCCN(Cc2cn(Cc3ccccc3)nc2-c2cc3ccccc3o2)C1 (configuration not stated) | -10.2% | 18.4µM* | ? | 2.4% | -2.3% | ?
COc1ccc2c(c1)C(=O)C(=O)N2CCS(=O)(=O)c1ccccc1 | -9.3% | 2.31µM* | 7.31µM* | 4.3% | ? | -8.6
O=C(Nc1ncccc1O)c1ccc2c(c1)OCO2 | -3.0% | 16.4µM* | ? | 0.2% | 4.6% | 26.6
COc1cccc(-n2c(=O)c3c4c(sc3n(Cc3ccc(F)cc3Cl)c2=O)CCCC4)c1 | -3.3% | ? | -9.4% | -1.8% | -12.4% | ·
Cn1ccc2c(N3CCCCCC3)cc3c(c21)C1CCC3C1 (configuration not stated) | -21.1% | 11.6µM* | 14.6µM* | · | ? | 39.2
CC(=O)Oc1ccc(/C=N/NC(=O)CCSc2ccccc2)cc1 | 2.5% | 18.4µM* | ? | 2.3% | 0.0% | 47.9
O=c1c2ccccc2nnn1CCO | 2.3% | -0.4% | -2.7% | · | -4.6% | 6.8
O=C(NNc1nc2ccccc2s1)c1ccc(F)cc1 | -58.1% | -13.1% | 10.9% | 11.0% | -11.0% | 3.4
C#CC(=O)N(c1ccc(OC)c(OC)c1)C(C(=O)NC1CCCC1)c1cccs1 (configuration not stated) | 12.6µM* | 0.651µM* | 0.731µM* | 2.8% | ? | -105.6*
CCCN1CNc2c(c(=O)[nH]c(=S)n2CCc2cc(Cl)ccc2Cl)C1 | · | ? | ? | 0.8%[96 µM] | · | ·
CC(=O)Nc1ccc(S(=O)(=O)NCC(=O)OCC(=O)c2cc(C)n(-c3ccc4c(c3)OCO4)c2C)cc1 | 10.7% | 8.2µM* | -12.4% | 5.6% | 12.3% | 31.8
COc1ccc(NC(=O)Nc2nnc(Cc3ccc(F)cc3)s2)cc1 | -13.5% | 25.9µM* | -21.4% | · | 0.0% | -13.8
O=C(COC(=O)c1ccccn1)Nc1ccc2c(c1)OCCO2 | -2.1% | 2.7% | -1.0% | 2.6% | 4.9% | 24.9
Cc1cc(NC(=O)COC(=O)C2CSC3(C)CCC(=O)N23)ccc1Br (configuration not stated) | -6.5% | -5.2% | ? | -3.3% | 2.0% | -18.3
SMILES | HepG2 viability | TDP1 cell noCPT | DT40 TDP1 CPT | TDP1 inh | TGFb SMAD3 inh | IL1B secr inh
CC(C)/C=C1\CC/C(=C\c2cccnc2)C1=O | 2.9% | 20.6µM* | ? | 1.2% | 1.3% | -9.8
O=C(/C=C\c1ccco1)NC(=S)Nc1ccccc1O | -20.0% | ? | 18.4µM* | 2.7% | -14.9% | -10.2
CCOc1cc(C(=O)Nc2ccc3nc(N4CCN(C)CC4)cc(C)c3c2)cc(OCC)c1OCC | -38.3% | 4.61µM* | 18.4µM* | 11.8% | ? | ·
Cc1cc(C)c(C#N)c(SCCS(=O)(=O)c2ccc(C(C)(C)C)cc2)n1 | -4.3% | 20.6µM* | 13µM* | -6.8% | -1.3% | -19.4
CCCCOc1ccc(C(=O)N2CCC(C)CC2)cc1 | -17.6% | -21.9% | -21.3% | 6.8% | -3.2% | ?
O=C(NCc1ccc(F)cc1)n1cc(P(=S)(c2ccccc2)c2ccccc2)c2ccccc21 | · | · | · | -0.4% | · | ·
CCn1c(SCc2nc3sc(C(=O)O)c(C)c3c(=O)[nH]2)nc2ccccc21 | 15.3% | -21.4% | -93.1% | 8.91µM* | 11.3% | -10.3
O=S(=O)(Nc1cccc(-c2cn3cccnc3n2)c1)c1ccc(-c2ccccc2)cc1 | -16.1% | 14.6µM* | ? | 2.9% | -4.3% | 1.2
NC(=O)CC(NC(=O)c1cccc(Br)c1)c1ccc(NCCN2CCOCC2)c([N+](=O)[O-])c1 (configuration not stated) | · | · | · | 5.0% | · | ·
CS(=O)(=O)c1ccc(Cl)c(NC(=O)CCN2C(=O)C3CC=CCC3C2=O)c1 (configuration not stated) | -0.8% | 11.5% | -1.5% | 1.0% | 3.9% | 16.1
Cc1cccc(NC(=S)NC2CCCC2)n1 | -12.7% | ? | ? | -5.1% | ? | 16.1
O=C(O)c1cccc2c1/C(=N/O)c1ccccc1-2 | -27.5% | ? | -1.4% | · | -5.2% | 6.4
Cn1c(=O)cc(SCC(=O)N2CCN(c3ccccc3F)CC2)c2ccc(Cl)cc21 | -12.6% | ? | ? | 0.0% | -7.9% | ·

Screening results (PubChem)
